697 NFkB inh – inhibitors of the PMA/ionomycin-induced NF-kB reporter in 697 B cells | 697 B-cell NF-kB luciferase reporter, 16 h | inhibition, % at 4 µM | actives 0.33% (n = 330,000) | AID 435022; in the data active = inhibition above about 35%
Gli-Sufu antag – Gli-Sufu pathway antagonism; Sufu-KO-LIGHT fibroblasts, Gli luciferase reporter luminescence; inhibition, % at 5 µM; actives 0.74% (n = 340,000);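 active = inhibition above about 55%, limit read from the data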;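 also: 0% = DMSO-treated cells and 100% = wells with medium but no cells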
Jurkat NFkB inh – lowers PMA/ionomycin-induced NF-kB signal in Jurkat cells; inhibition, % at 4 µM; AID 435003; PMA/ionomycin-induced NF-kB luciferase reporter, luminescence; actives 0.53% (n = 330,000); in the data active = inhibition above about 50%
Mdm2-MdmX inh – inhibitors of human Mdm2/MdmX interaction. O15151+Q00987. SaOS-2 split-luciferase Mdm2/MdmX complementation, luminescence. inhibition, % at 8 µM. actives 3% (n = 330,000);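 active = inhibition of at least 50% at 8 µM in the primary screen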
Target sequence (O15151 whole entry, looked up): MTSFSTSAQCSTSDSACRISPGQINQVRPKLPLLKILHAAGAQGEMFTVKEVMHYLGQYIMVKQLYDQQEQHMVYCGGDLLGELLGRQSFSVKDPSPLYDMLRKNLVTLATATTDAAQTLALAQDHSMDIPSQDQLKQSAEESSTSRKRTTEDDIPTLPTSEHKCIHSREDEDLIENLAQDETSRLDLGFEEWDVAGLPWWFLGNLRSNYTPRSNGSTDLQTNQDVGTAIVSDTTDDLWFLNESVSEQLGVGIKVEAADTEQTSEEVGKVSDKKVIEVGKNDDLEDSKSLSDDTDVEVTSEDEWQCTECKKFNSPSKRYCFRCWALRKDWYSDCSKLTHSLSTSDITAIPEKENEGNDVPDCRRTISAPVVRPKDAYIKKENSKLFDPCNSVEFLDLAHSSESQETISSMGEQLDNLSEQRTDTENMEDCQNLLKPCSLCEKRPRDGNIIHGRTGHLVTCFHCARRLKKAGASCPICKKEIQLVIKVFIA
Target sequence (Q00987 whole entry, looked up): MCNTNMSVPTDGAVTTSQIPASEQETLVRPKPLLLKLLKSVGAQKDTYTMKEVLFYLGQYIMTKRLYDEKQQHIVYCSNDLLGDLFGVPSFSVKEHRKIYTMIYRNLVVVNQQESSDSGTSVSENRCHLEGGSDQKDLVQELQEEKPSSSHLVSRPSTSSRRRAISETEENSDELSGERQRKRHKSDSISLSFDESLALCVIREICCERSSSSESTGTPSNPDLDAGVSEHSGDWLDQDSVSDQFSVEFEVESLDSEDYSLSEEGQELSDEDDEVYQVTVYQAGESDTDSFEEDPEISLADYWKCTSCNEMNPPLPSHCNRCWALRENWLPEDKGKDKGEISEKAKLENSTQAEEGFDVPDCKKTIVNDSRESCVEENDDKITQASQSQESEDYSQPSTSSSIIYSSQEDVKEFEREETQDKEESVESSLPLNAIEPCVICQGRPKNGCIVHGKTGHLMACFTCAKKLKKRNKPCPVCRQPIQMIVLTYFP
Beta apoptosis – beta cell apoptosis inhibition; INS-1E cytokine-induced death, ATP luminescence, 48 h; percent of positive-control rescue, neutral wells zero; protection from apoptosis, % (test concentration not listed); actives 0.8% (n = 300,000);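 active = Every replicate reaches about 75%, or at least half do and their mean reaches it too, limit read from the data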;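 also: 0% = cytokine-treated negative control wells and 100% = positive control rescue; higher means more ATP so stronger rescue from cytokine killing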
Mdm2-MdmX conf – human Mdm2/MdmX binding inhibition, confirmed; shares compounds with Mdm2-MdmX inh; luminescent assay; inhibition, % at 8 µM; actives 55% (n = 10,000); AID 489028; in the data active = inhibition above about 40%
Full FLuc ctr – counter-screen for Mdm2/MdmX inhibitors: full-length luciferase; actives 77% (n = 6,200); shares compounds with Mdm2-MdmX inh; AID 504607; inhibition, % at 8 µM; SaOS-2 full-length luciferase counterscreen, luminescence;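 active = mean inhibition at 8 µM reaching about 37%, which flags the compound as non-specific, limit read from the data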;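 also: p53-null SaOS-2 cells with luciferase driven by a doxycycline-inducible promoter; compound on cells about two nights before reading with doxycycline added after day one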
Starred values were filed as active, the others as inactive; . = not tested or not shown; + = active, no number. Compounds with a hit are over-represented: about 4% of the library has one in this group of screens.

SMILES | 697 NFkB inh | Gli-Sufu antag | Jurkat NFkB inh | Mdm2-MdmX inh | Beta apoptosis | Mdm2-MdmX conf | Full FLuc ctr
Oc1ccc(C[C@@H]2CNCCN2CCCCC2CCCCC2)cc1 | 18 | 2 | 2 | 57* | 2 | 16 | .
COc1ccc(CC(=O)N2CCCC2)c(OC)c1 | 11 | 23 | 8 | -6 | -7 | . | .
COc1ccc(C)cc1NC(=O)C/C(C)=N/NC(=O)Cc1cccc2ccccc12 | 6 | -14 | -12 | -43 | -5 | . | .
O=C(Nc1nccs1)c1nc[nH]c1C(=O)NCc1ccccc1 | 32 | -1 | 22 | 51* | -7 | 0 | .
CCOc1ccc(-n2c(C)c(C(C)=O)c3cc(OC(C)=O)ccc32)cc1 | -7 | -7 | 28 | 76* | -4 | 80* | 53*
CN1CCN(c2ncnc3c2cnn3-c2ccc(Cl)cc2)CC1 | -140 | 34 | -119 | 51* | 0 | 60* | +
COc1ccc(-c2c3c(nc4sc5c(=O)[nH]c(C)nc5c24)CCC3)cc1 | -17 | 13 | 10 | 67* | 28 | 12 | .
O=C(NC1=NCCS1)C1COc2ccccc2O1 (centres undefined) | -94 | 39 | 45 | 80* | -20 | 81* | 34
COc1ccc2c3n(nc2c1)CCN=C3c1cc(Cl)c(N)c(Cl)c1 | -8 | 6 | 41 | 65* | 16 | 62* | 65*
COC(=O)C1=C(C(=O)OC)[C@@H]2N(Cc3ccccc3)c3ccccc3[C@@]23C[C@@H](C(=O)OC)N(C(=O)c2cc(C)oc2C)C3=N1 | 19 | -2 | 21 | 57* | 2 | 7 | .
CCOc1ccc(NC(=O)CN(C)C(=O)Cc2n[nH]c(=O)c3ccccc23)cc1OCC | 1 | -3 | -5 | -3 | 0 | . | .
O=C(NNS(=O)(=O)c1ccc(F)cc1)c1cc2ccccc2cc1O | 14 | -30 | 16 | 2 | 1 | . | .
COP(=O)(CC(=O)c1ccccc1)CC(=O)c1ccccc1 | 13 | 2 | 3 | 29 | -5 | . | .
O=C(Cc1n[nH]c(=O)c2ccccc12)OCC(=O)c1ccc(F)cc1 | 21 | -7 | -3 | 19 | -2 | . | .
CCOc1ccc(-c2cnc(NCc3cccc4ccccc34)n2CCOC)cc1 | -11 | 44 | 1 | 88* | 41 | 25 | .
CCCCCCC(=O)Nc1ccc(C(=O)N/N=C/c2cccnc2)cc1 | -79 | 10 | -13 | 1 | -2 | . | .
O=c1c2ccccc2oc2cc(OCc3ccc(F)cc3)cc(O)c12 | 17 | 22 | -23 | 14 | -1 | . | .
N=c1c2c(ncn1CCN1CCOCC1)Oc1cc(O)ccc1C2c1ccccc1 (centres undefined) | 10 | 4 | 8 | 15 | 4 | . | .
CC1=C(C(=O)OC(C)C)C(c2coc3ccccc3c2=O)C2=C(CCCC2=O)N1 (centres undefined) | -6 | 8 | -7 | 2 | -5 | . | .
CCCCCOC(=O)Cn1c(=O)oc2ccccc21 | 12 | -4 | 8 | 22 | 4 | . | .
O=C(CCl)Nc1ccc(S(=O)(=O)NC2=NCCCCC2)cc1 | 24 | 6 | 15 | 9 | -20 | . | .
CN1CCN(C2=Cc3ccc(Cl)cc3Sc3ccc(F)cc32)CC1 | 28 | -5 | 7 | 60* | 9 | 29 | .
CCCCCc1cc(=O)oc2c(C(CCN3CCCCC3)c3ccc4c(c3)OCO4)c(OC)cc(OC)c12 (centres undefined) | 13 | -6 | 31 | 93* | 98* | 49* | 65*
N=C1S/C(=C\c2cccc3ccccc23)C(=O)N1c1ccc(F)cc1 | -9 | -1 | 24 | 56* | 10 | 49* | 62*
COc1ccc(NC(=O)NN2CCN(C)CC2)cc1 | 12 | 4 | -8 | 8 | -3 | . | .
COc1cccc(/C=N/NC(=O)c2[nH]nc3c2CCc2ccccc2-3)c1 | -40 | -21 | 17 | 56* | 39 | 61* | 44*
Cc1cccc(-n2ncc3c2CCCC3NC(=O)CN2CCCC2=O)c1C (centres undefined) | -19 | 4 | -8 | 20 | 6 | . | .
CC(=O)Nc1ccc(NC2=C(Cl)C(=O)c3ccccc3C2=O)cc1 | -18 | -8 | -18 | 100* | . | 100* | 52*
Cc1ccc(Nc2c(-c3ccccc3)nc3cnccn23)cc1 | -12 | -3 | -2 | -9 | -2 | . | .
CCNc1nc(OCCNS(=O)(=O)c2cc(C)ccc2C)nc(N(C)C)n1 | 1 | 3 | 10 | -18 | -2 | . | .

Screens: PubChem BioAssay, several laboratories
